Measured values reported in PubChem BioAssay (NCATS).
Inconclusive results are not listed. The source made the active and inactive calls. Calls come from the whole dose curve; as a rule, active = well fitted curve in the direction sought with a large enough effect; inconclusive = small, poorly fitted or top-dose-only effect, or another doubt; inactive = no such curve, though single readings can be large; an effect the other way counts as inactive or inconclusive.

Experiments:
HACAT = assay: qHTS assay to identify novel small-molecules to repurpose for Merkel cell carcinoma treatment (AID 1296009); conditions: MCC and control cell lines, CellTiter-Glo viability, 72 h; at 44.8 µM (top of the series) unless noted; note: nearly all actives have a fitted effect of over 60% in size
In short: (§1)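 After compound transfer in DMSO, plates were kept 72 hr at 37 degree celsius. Luminescent ATP signal from CellTiter-Glo served as viability measure, normalized against DMSO and no-cell controls.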

HEK293T = assay: as above; conditions: MCC and control cell lines, CellTiter-Glo viability, 72 h; series mostly up to 44.8 µM
In short: as §1

NIH3T3 = assay: as above; conditions: MCC and control cell lines, CellTiter-Glo viability, 72 h; at 44.8 µM (top of the series) unless noted
In short: as §1

C33A = assay: Primary qHTS to identify gynecologic anti-cancer compounds using libraries of approved drugs and bioactive compounds (AID 1345084); conditions: Gynecologic cancer cell panel viability, ATPlite luminescence, 48 h; series mostly up to 57.5 µM; note: nearly all actives have a fitted effect of over 55% in size
In short: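 Luminescence from the ATPlite ATP-monitoring reagent indicates viable cell number; lower signal means cytotoxicity. Cells received compound 16 h after seeding and were exposed for 48 h across five concentrations.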

Measured: Potency

CC(C)(O)c1ccc2c(c1)C(O)CC1C(C)(C(=O)O)CCCC21C (stereo not given)
inactive: HACAT | HEK293T | NIH3T3 | C33A

CC(=O)OC(CSC1CCC(=O)OC(C)CCC(=O)C1)C(=O)O (stereo not given)
inactive: HACAT | HEK293T | NIH3T3 | C33A

CCCC1=CC2=C(CO1)C(=O)C(C)(OC(=O)c1c(C)cc(OC)cc1O)C(O)C2 (stereo not given)
inactive: HACAT inactive [at 17.4 µM] | HEK293T | NIH3T3 inactive [at 17.4 µM] | C33A

CCNC(=O)CCC/C=C\C[C@@H]1[C@@H](/C=C/C(O)CCc2ccccc2)[C@@H](O)C[C@@H]1O (stereo not given in full)
inactive: HACAT | HEK293T | NIH3T3 | C33A

CCOC(=O)c1ccc(N(C)c2csc(-c3ccccc3)n2)cc1
inactive: HACAT | HEK293T | NIH3T3 | C33A

Cc1[nH]cnc1C1CCN(c2nc3cccc4c3n2CCC4=O)CC1
inactive: HACAT | HEK293T | NIH3T3 | C33A

C=C[C@H]1[C@H](O[C@@H]2O[C@H](CO[C@@H]3OC[C@](O)(CO)[C@H]3O)[C@@H](O)[C@H](O)[C@H]2O)OC=C2C(=O)OCC[C@H]21
inactive: HACAT inactive [at 17.4 µM] | HEK293T | NIH3T3 inactive [at 17.4 µM] | C33A

Cc1c(N2C(=O)c3ccc(C(=O)O)cc3C2=O)c(=O)n(-c2ccccc2)n1C
inactive: HACAT | HEK293T | NIH3T3 | C33A

O=C(CCCCc1ccc2ccccc2c1)C(F)(F)F
inactive: HACAT inactive [at 92 µM] | HEK293T | NIH3T3 inactive [at 92 µM] | C33A

O=C(O[C@H]1[C@@H]2C=CO[C@@H](O[C@@H]3O[C@H](CO)[C@@H](O)[C@H](O)[C@H]3O)[C@@H]2[C@@]2(CO)O[C@@H]12)c1ccc(O)c(O)c1
inactive: HACAT inactive [at 17.4 µM] | HEK293T | NIH3T3 inactive [at 17.4 µM] | C33A
